High-throughput results (PubChem BioAssay)
Rows were chosen to be rich in hits. Some 4.1% of all compounds tested hit in one or more screens of this group.
FMDV antiviral: High Throughput Screening for Foot and Mouth Disease Virus Antivirals | Potency, µM (doses to about 57.9 µM), for inactives: top-dose activity change, negative = inhibition, hits mostly inhibitors | 1.2% of 410,000 active | FMDV antiviral cell-based qHTS; calls by dose curve; tested in HEK293T cells; note: read-out not given here; nearly all actives have a fitted effect of over 45% in size
AMA1-RON2 inh: qHTS for Inhibitors of AMA1-RON; Towards Development of Antimalarial Drug Lead: Primary Screen. 0.2% of 360,000 active. AID 720542, 2013. Plasmodium falciparum AMA1 (3D7) - RON2 peptide interaction. Potency, µM (top dose mostly 58.2 µM), inactives show at the highest dose activity change, negative = inhibition, actives largely listed as inhibitors. AlphaScreen AMA1-biotinylated RON2 peptide binding;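 note: 0% = vehicle wells and -100% = peptide control; nearly all actives have a fitted effect of over 45% in size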
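AMA1 (3D7) with his tag at 25 nM final met compounds first, then biotinylated RON2 peptide at 25 nM; detection used donor plus acceptor beads, 10 µg/mL apiece, read by AlphaScreen after 30 min at room temperature.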
AmpC inh detg: qHTS Inhibitors of AmpC Beta-Lactamase (assay with detergent). Potency, µM (highest dose often 114 µM), inactives show at the top dose activity change, negative = inhibition, most hits filed as inhibitors. P00811. AID 485294, 2010. 0.041% of 370,000 active. AmpC hydrolysis of nitrocefin, absorbance 480 nm, 0.01% Triton;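 note: 0% = no-compound wells and -100% = no-enzyme wells; nearly all actives have a fitted effect of over 25% in size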
Target sequence (P00811 whole entry, looked up): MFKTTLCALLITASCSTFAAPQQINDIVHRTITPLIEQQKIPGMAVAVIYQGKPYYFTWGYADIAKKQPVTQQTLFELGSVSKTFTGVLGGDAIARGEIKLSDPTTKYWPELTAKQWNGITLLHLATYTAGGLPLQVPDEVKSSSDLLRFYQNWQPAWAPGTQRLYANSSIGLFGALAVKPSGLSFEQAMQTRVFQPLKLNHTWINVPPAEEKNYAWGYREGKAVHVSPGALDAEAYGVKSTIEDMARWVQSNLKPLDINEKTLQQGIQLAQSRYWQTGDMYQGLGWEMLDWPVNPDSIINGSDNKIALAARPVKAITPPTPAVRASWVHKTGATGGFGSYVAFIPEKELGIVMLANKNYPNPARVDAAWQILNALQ
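AmpC (5.3 nM in the dispensed reagent) in 20 mM phosphate pH 7.0 with 0.01% (detergent screen) or 0.0001% Triton X-100 was preincubated with compounds for 15 min at room temperature. Nitrocefin was then added from an 800 uM solution, and hydrolysis was followed at 480 nm.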
Sm TGR block: qHTS Assay for the Inhibitors of Schistosoma Mansoni Peroxiredoxins; Potency, µM (top dose mostly 114 µM), for the others: at the top dose activity change, negative = inhibition, hits mostly inhibitors; 3% of 360,000 active; AID 485364, 2010; purified TGR, DTNB reduction, TNB absorbance 405 nm; note: nearly all actives have a fitted effect of over 60% in size
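First, TGR (20 nM dispensed) and NADPH were mixed with compound. Second, a 15 min room-temperature incubation followed. Third, further NADPH and then DTNB were added to start the reaction. Finally, TNB absorbance was monitored kinetically.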
AmpC no deterg: qHTS Inhibitors of AmpC Beta-Lactamase (assay without detergent). AmpC nitrocefin hydrolysis, absorbance 480 nm, 0.0001% Triton. Potency, µM (titrated, usually from 57.1 µM), for inactives: at the top dose activity change, negative = inhibition, usual class: inhibitors. 0.52% of 330,000 active. AID 485341, 2010;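 note: plate controls were no compound for no effect and no enzyme for full effect; nearly all actives have a fitted effect of over 20% in size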
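20 mM phosphate pH 7.0 + 0.01% (detergent screen) or 0.0001% Triton X-100; 5.3 nM AmpC reagent; cpd preinc 15 min RT; nitrocefin (800 uM stock) to start; A480 q20 s × 4 min; Activity was normalised to no-enzyme and no-compound control wells.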
Numbers without * were called inactive; [ ] = remark or other dose. Unless noted, calls come from the whole dose curve; as a rule, active = well fitted curve in the direction sought with a large enough effect; inconclusive = small, poorly fitted or top-dose-only effect, or another doubt; inactive = no such curve, though single readings can be large; an effect the other way counts as inactive or inconclusive. Unless noted, % is set by controls: 0 for no effect and ±100 for the full control effect; potency is the fitted concentration of half-maximal effect.

O=S(=O)(NC1CC(NS(=O)(=O)OCC(Cl)(Cl)Cl)C2CCCCC12)OCC(Cl)(Cl)Cl (stereo not drawn) was read as FMDV antiviral inconclusive, AMA1-RON2 inh 2%, AmpC inh detg -9%, Sm TGR block 79µM* and AmpC no deterg -22%.
`Cc1ccc(CCNC(=O)C(CC(C)C)NS(=O)(=O)c2ccc3c(c2)oc(=O)n3C)cc1` (stereo not drawn) gave FMDV antiviral -5%, AmpC inh detg 18% and Sm TGR block 1%.
`N#CC1(C#N)C(c2ccccc2)OC23CCCCCC2C1(C#N)C(=N)O3` (stereo not drawn) gave FMDV antiviral -7%, AMA1-RON2 inh 0%, AmpC inh detg -7%, Sm TGR block 25µM* and AmpC no deterg -26%.
For O=C(NCC(c1cccnc1)N1CCc2ccccc21)c1cccc(Br)c1 (stereo not drawn) the results were FMDV antiviral 0%, AmpC inh detg 0% and Sm TGR block -10%.
For COc1ccc(-c2c(C#N)c(N)nc3c2CCc2ccccc2-3)cc1OC the results were FMDV antiviral 16µM*, AMA1-RON2 inh 73%, AmpC inh detg inconclusive, Sm TGR block -1% and AmpC no deterg 27%.
Screening COc1cc(OC)cc(-c2cc3ccc(OC)cc3cn2)c1 returned FMDV antiviral -5%, AMA1-RON2 inh 22%, AmpC inh detg 5%, Sm TGR block 6% and AmpC no deterg 57%.
Nc1nc2n(n1)C1(CCCCC1)C1=C(CCCC1)N2 was read as AmpC inh detg -21%, Sm TGR block inconclusive and AmpC no deterg 1%.
COc1ccc(OC)c(Nc2nc(N)nc(CCl)n2)c1 was read as FMDV antiviral inconclusive, AMA1-RON2 inh 6%, AmpC inh detg -2%, Sm TGR block 32µM* and AmpC no deterg -20%.
C[C@@H]1NCCc2cc(O)c(O)cc21 was read as FMDV antiviral -23%, AMA1-RON2 inh inconclusive, AmpC inh detg -18%, Sm TGR block 45µM* and AmpC no deterg -25%.
Cc1oc(-c2ccccc2NC(=O)c2ccsc2)nc1CN(C)Cc1ccc2c(c1)CCCN2C was read as FMDV antiviral 3%.
`Cc1oc(-c2ccc(C(=O)NCCCOC(C)C)cc2)nc1CS(=O)(=O)c1ccccc1` gave FMDV antiviral inconclusive, AmpC inh detg 3% and Sm TGR block inconclusive.
Screening CN(C)S(=O)(=O)c1cccc(NC(=O)COC(=O)c2ccc([N+](=O)[O-])o2)c1 returned FMDV antiviral -5%, AMA1-RON2 inh 4%, AmpC inh detg -7%, Sm TGR block 32µM* and AmpC no deterg -45%.
`O=C(CNC(=O)c1ccccc1F)OCc1cc(=O)n2nc(C3CC3)sc2n1` gave FMDV antiviral -13%, AmpC inh detg -7% and Sm TGR block -8%.
`S=C(Nc1ccccc1)Nc1ccc(Br)cc1` gave FMDV antiviral 25%, AMA1-RON2 inh 13%, AmpC inh detg -7%, Sm TGR block inconclusive and AmpC no deterg -46%.
For CCS(=O)(=O)N1CCC(C(=O)NCCC(C)C)CC1 the results were FMDV antiviral -4%, AmpC inh detg 3% and Sm TGR block -5%.
Screening Cn1cccc1/C=N/N1CCN(Cc2ccccc2Cl)CC1 returned FMDV antiviral -25%, AMA1-RON2 inh inconclusive, AmpC inh detg 4%, Sm TGR block 50µM* and AmpC no deterg 31%.
CN(C)c1ccc(CNC(=O)CCn2c(=O)c3cccn3c3ccc(F)cc32)cc1 was read as FMDV antiviral 11%, AmpC inh detg 4% and Sm TGR block 0%.
For O=C(O)CCN1CC2([N+](=O)[O-])C=CC(=O)C([N+](=O)[O-])(C1)C2CC(=O)c1ccccc1 (stereo not drawn) the results were FMDV antiviral -14%, AMA1-RON2 inh 18%, AmpC inh detg -3%, Sm TGR block 18µM* and AmpC no deterg -18%.
Screening Cc1ccc(-c2nc3nc4ccccc4nc3n2Cc2ccco2)cc1 returned FMDV antiviral 5%, AMA1-RON2 inh -12%, AmpC inh detg 0%, Sm TGR block 18µM* and AmpC no deterg -29%.
`O=C(c1ccc(Cl)nc1)c1cccs1` gave FMDV antiviral -14%, AMA1-RON2 inh -3%, AmpC inh detg -4%, Sm TGR block -7% and AmpC no deterg -3%.
Cc1cc(C(=O)CN2CCCC2)c(C)n1-c1ccc(F)cc1 was read as FMDV antiviral -13%, AMA1-RON2 inh 5%, AmpC inh detg 9%, Sm TGR block 45µM* and AmpC no deterg -5%.
For O=C(CSc1nnc(-c2cnccn2)n1Cc1ccco1)c1ccc2ccccc2c1 the results were FMDV antiviral -6%, AMA1-RON2 inh -3%, AmpC inh detg inconclusive, Sm TGR block 25µM* and AmpC no deterg 78%.
COc1ccc(C(=O)N2CCn3c2nc2ccccc23)cc1 was read as FMDV antiviral 26%, AMA1-RON2 inh -4%, AmpC inh detg -10%, Sm TGR block 7%[57.1 µM] and AmpC no deterg -11%.
Screening COC(=O)c1cccc(NS(=O)(=O)c2cccs2)c1C returned FMDV antiviral 20%, AMA1-RON2 inh 1%, AmpC inh detg -1% and Sm TGR block 3%.
CNC1=C([N+](=O)[O-])CC([N+](=O)[O-])=C(N2CCNCC2)N1C was read as FMDV antiviral -3%, AMA1-RON2 inh 5%, AmpC inh detg 6%, Sm TGR block 14µM* and AmpC no deterg -22%.
For COc1cc(C2C3=C(CC(c4ccco4)CC3=O)Nc3ccccc3N2C(C)=O)cc(OC)c1OC (stereo not drawn) the results were FMDV antiviral 43%, AMA1-RON2 inh -7%, AmpC inh detg -13%, Sm TGR block 79µM* and AmpC no deterg -4%.
For O=C(c1cc2ccccc2cc1O)N1CCCC(C(F)(F)F)C1 (stereo not drawn) the results were FMDV antiviral 9%, AMA1-RON2 inh 27%, AmpC inh detg -12%, Sm TGR block 28µM* and AmpC no deterg 42%.
`CCOc1ccc(OCC(=O)OCn2c(SC)nnc(C)c2=O)cc1` gave FMDV antiviral -4%, AMA1-RON2 inh 0%, AmpC inh detg 0%, Sm TGR block 10% and AmpC no deterg -12%.
For O=C(NCCc1cccnc1)c1cnn(-c2ncc3c(n2)-c2ccccc2CC3)c1C1CC1 the results were FMDV antiviral 7%.
`O=C(Nc1cccc(S(=O)(=O)NC2=NCCCCC2)c1)c1cc(-c2ccncc2)nc2ccccc12` gave FMDV antiviral -21%, AMA1-RON2 inh -4%, AmpC inh detg -20%, Sm TGR block 4% and AmpC no deterg 63%.
